From publication PMC11006913 come the findings set out here.

Substitutions are numbered along the chain they refer to.

Targets include PRRX1 (Homo sapiens, UniProt P54821 80-166, F113S); SHOX (Homo sapiens, UniProt O15266 103-189, R173C); PITX2 (Homo sapiens, UniProt Q99697 72-157).
Holding throughout (assay): PBM; 200 nM protein, PBS
Details in all cases: dsDNA, one strand shown

Assay [1] concerns the target ALX4 (Homo sapiens, UniProt Q9H161 200-286).
Assay [2] addresses ALX4 (Homo sapiens, UniProt Q9H161 200-286, Q225E).
Assay [3] deals with ALX3 (Homo sapiens, UniProt O95076 139-225, N203Q).
Assay [4] deals with ALX3 (Homo sapiens, UniProt O95076 139-225).
Assay [5] concerns the target ALX3 (Homo sapiens, UniProt O95076 139-225, L168Q).
Assay [6] deals with ALX3 (Homo sapiens, UniProt O95076 139-225, L168V).
For assay [7], the target named is ALX3 (Homo sapiens, UniProt O95076 139-225, N203S).
For assay [8], the target named is MSX2 (Homo sapiens, UniProt P35548 130-214, R199I).
Assay [9] deals with MSX2 (Homo sapiens, UniProt P35548 130-214).
Assay [10] addresses MSX2 (Homo sapiens, UniProt P35548 130-214, F161Y).
Assay [11] concerns the target T1, PAX4 (Homo sapiens, UniProt O43316 9-242, R200K).
T1 sequence: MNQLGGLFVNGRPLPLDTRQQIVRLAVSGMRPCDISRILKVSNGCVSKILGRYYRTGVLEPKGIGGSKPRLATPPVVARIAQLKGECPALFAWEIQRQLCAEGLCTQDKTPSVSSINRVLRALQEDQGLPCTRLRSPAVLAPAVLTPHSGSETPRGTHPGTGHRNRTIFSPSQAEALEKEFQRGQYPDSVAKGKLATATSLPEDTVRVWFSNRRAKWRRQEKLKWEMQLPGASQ

Assay [12] concerns the target T2, PAX4 (Homo sapiens, UniProt O43316 9-242).
T2 sequence: T1 sequence with K192R

Assay [13] deals with T3, PAX4 (Homo sapiens, UniProt O43316 9-242, R200Q).
T3 sequence: T1 sequence with K192Q

The target in assay [14] is T4, PAX4 (Homo sapiens, UniProt O43316 9-242, F177V).
T4 sequence: T1 sequence with F169V, K192R

Assay [15] concerns the target T5, PAX4 (Homo sapiens, UniProt O43316 9-242, F177Y).
T5 sequence: T1 sequence with F169Y, K192R

Assay [16] deals with HESX1 (Homo sapiens, UniProt Q9UBX0 95-180, R109Q).
For assay [17], the target named is HESX1 (Homo sapiens, UniProt Q9UBX0 95-180, F115L).
Assay [18] concerns the target T6, PAX4 (Homo sapiens, UniProt O43316 9-242, R227W).
T6 sequence: T1 sequence with K192R, R219W

Assay [19] concerns the target VAX1 (Homo sapiens, UniProt Q5SQQ9 86-172).
Assay [20] deals with VAX1 (Homo sapiens, UniProt Q5SQQ9 86-172, T142I).
Assay [21] concerns the target VAX1 (Homo sapiens, UniProt Q5SQQ9 86-172, K157R).
In assay [22] the target is HOXA2 (Homo sapiens, UniProt O43364 129-215, R185T).
Assay [23] deals with HOXA2 (Homo sapiens, UniProt O43364 129-215, R185K).
Assay [24] addresses HOXA2 (Homo sapiens, UniProt O43364 129-215, Y150S).
The target of assay [25] is HOXA2 (Homo sapiens, UniProt O43364 129-215).
Assay [26] has as its target ALX1 (Homo sapiens, UniProt Q15699 118-204, L144V).
The target of assay [27] is ALX1 (Homo sapiens, UniProt Q15699 118-204, L144R).
Assay [28] deals with ALX1 (Homo sapiens, UniProt Q15699 118-204).
In assay [29] the target is PROP1 (Homo sapiens, UniProt O75360 56-141).
The target of assay [30] is PROP1 (Homo sapiens, UniProt O75360 56-141, R99H).
In assay [31] the target is PROP1 (Homo sapiens, UniProt O75360 56-141, F88S).
Sequence of PROP1 (Homo sapiens, UniProt O75360 56-141, F88S) (O75360 56-141 F88S): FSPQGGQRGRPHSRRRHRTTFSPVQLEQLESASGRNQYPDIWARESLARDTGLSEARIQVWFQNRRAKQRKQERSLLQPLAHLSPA

Sequence of ALX4 (Homo sapiens, UniProt Q9H161 200-286, Q225E) (Q9H161 200-286 Q225E): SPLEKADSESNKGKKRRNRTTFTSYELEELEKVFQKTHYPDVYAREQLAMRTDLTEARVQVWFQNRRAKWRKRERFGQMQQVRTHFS
Sequence of ALX4 (Homo sapiens, UniProt Q9H161 200-286) (Q9H161 200-286): as the sequence (Q9H161 200-286 Q225E) above, with E26Q counted along it
Sequence of ALX3 (Homo sapiens, UniProt O95076 139-225, L168V) (O95076 139-225 L168V): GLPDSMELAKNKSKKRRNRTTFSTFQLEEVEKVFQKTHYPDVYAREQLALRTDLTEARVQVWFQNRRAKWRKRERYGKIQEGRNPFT
Sequence of VAX1 (Homo sapiens, UniProt Q5SQQ9 86-172, K157R) (Q5SQQ9 86-172 K157R): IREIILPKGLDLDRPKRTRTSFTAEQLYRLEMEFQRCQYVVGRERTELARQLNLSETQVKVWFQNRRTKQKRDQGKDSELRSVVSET
Sequence of ALX1 (Homo sapiens, UniProt Q15699 118-204, L144V) (Q15699 118-204 L144V): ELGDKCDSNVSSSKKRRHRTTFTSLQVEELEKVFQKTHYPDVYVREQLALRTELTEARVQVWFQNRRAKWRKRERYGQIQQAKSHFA
Sequence of PRRX1 (P54821 80-166 F113S): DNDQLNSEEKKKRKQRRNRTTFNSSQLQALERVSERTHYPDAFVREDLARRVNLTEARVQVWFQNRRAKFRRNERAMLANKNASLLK
Sequence of MSX2 (Homo sapiens, UniProt P35548 130-214, R199I) (P35548 130-214 R199I): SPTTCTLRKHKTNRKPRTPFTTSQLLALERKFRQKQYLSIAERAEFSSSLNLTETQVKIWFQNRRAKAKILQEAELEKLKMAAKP
Sequence of MSX2 (Homo sapiens, UniProt P35548 130-214) (P35548 130-214): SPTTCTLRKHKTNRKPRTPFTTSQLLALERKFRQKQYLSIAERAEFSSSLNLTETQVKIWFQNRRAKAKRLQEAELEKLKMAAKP
Sequence of HESX1 (Homo sapiens, UniProt Q9UBX0 95-180, R109Q) (Q9UBX0 95-180 R109Q): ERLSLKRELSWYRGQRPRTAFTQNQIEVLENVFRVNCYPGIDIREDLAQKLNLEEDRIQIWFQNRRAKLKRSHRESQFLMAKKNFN
Sequence of ALX3 (Homo sapiens, UniProt O95076 139-225) (O95076 139-225): as the sequence (O95076 139-225 L168V) above, with V30L counted along it
Sequence of MSX2 (Homo sapiens, UniProt P35548 130-214, F161Y) (P35548 130-214 F161Y): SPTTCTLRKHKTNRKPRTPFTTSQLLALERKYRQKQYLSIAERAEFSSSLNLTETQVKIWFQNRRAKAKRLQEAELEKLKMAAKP
Sequence of ALX1 (Homo sapiens, UniProt Q15699 118-204, L144R) (Q15699 118-204 L144R): as the sequence (Q15699 118-204 L144V) above, with V27R counted along it
Sequence of HOXA2 (Homo sapiens, UniProt O43364 129-215, Y150S) (O43364 129-215 Y150S): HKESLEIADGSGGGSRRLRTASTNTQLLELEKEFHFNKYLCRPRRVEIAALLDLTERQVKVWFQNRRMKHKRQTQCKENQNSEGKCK
Sequence of HESX1 (Homo sapiens, UniProt Q9UBX0 95-180, F115L) (Q9UBX0 95-180 F115L): as the sequence (Q9UBX0 95-180 R109Q) above, with Q15R, F21L counted along it
Sequence of PROP1 (Homo sapiens, UniProt O75360 56-141, R99H) (O75360 56-141 R99H): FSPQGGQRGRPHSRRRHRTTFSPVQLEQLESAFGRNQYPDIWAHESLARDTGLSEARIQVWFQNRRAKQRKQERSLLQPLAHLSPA
Sequence of HOXA2 (Homo sapiens, UniProt O43364 129-215, R185K) (O43364 129-215 R185K): as the sequence (O43364 129-215 Y150S) above, with S22Y, R57K counted along it
Sequence of VAX1 (Homo sapiens, UniProt Q5SQQ9 86-172) (Q5SQQ9 86-172): as the sequence (Q5SQQ9 86-172 K157R) above, with R72K counted along it
Sequence of PROP1 (Homo sapiens, UniProt O75360 56-141) (O75360 56-141): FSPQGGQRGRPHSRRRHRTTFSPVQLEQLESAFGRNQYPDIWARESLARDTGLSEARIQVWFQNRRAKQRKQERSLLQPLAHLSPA
Sequence of VAX1 (Homo sapiens, UniProt Q5SQQ9 86-172, T142I) (Q5SQQ9 86-172 T142I): as the sequence (Q5SQQ9 86-172 K157R) above, with T57I, R72K counted along it
Sequence of ALX3 (Homo sapiens, UniProt O95076 139-225, N203Q) (O95076 139-225 N203Q): as the sequence (O95076 139-225 L168V) above, with V30L, N65Q counted along it
Sequence of ALX1 (Homo sapiens, UniProt Q15699 118-204) (Q15699 118-204): as the sequence (Q15699 118-204 L144V) above, with V27L counted along it
Sequence of HOXA2 (Homo sapiens, UniProt O43364 129-215) (O43364 129-215): as the sequence (O43364 129-215 Y150S) above, with S22Y counted along it
Sequence of SHOX (O15266 103-189 R173C): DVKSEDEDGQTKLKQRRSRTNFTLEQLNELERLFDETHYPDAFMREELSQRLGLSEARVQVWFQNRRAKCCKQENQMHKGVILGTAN
Sequence of ALX3 (Homo sapiens, UniProt O95076 139-225, L168Q) (O95076 139-225 L168Q): as the sequence (O95076 139-225 L168V) above, with V30Q counted along it
Sequence of HOXA2 (Homo sapiens, UniProt O43364 129-215, R185T) (O43364 129-215 R185T): as the sequence (O43364 129-215 Y150S) above, with S22Y, R57T counted along it
Sequence of ALX3 (Homo sapiens, UniProt O95076 139-225, N203S) (O95076 139-225 N203S): as the sequence (O95076 139-225 L168V) above, with V30L, N65S counted along it

Consider GCTCAAGC, for which the binding signal was 8.08 upbm affinity estimate (log intensity, higher = more binding, comparable within an allelic series) in the assay with ALX4 [1] and 8.25 upbm affinity estimate (log intensity, higher = more binding, comparable within an allelic series) with ALX4 [2].

Consider GAGAGCGC, for which the binding signal was 7.97 upbm affinity estimate (log intensity, higher = more binding, comparable within an allelic series) with ALX4 [1]; 8.13 upbm affinity estimate (log intensity, higher = more binding, comparable within an allelic series) in the assay with ALX4 [2]; 7.72 upbm affinity estimate (log intensity, higher = more binding, comparable within an allelic series) in the assay with ALX3 [3]; 7.6 upbm affinity estimate (log intensity, higher = more binding, comparable within an allelic series) in the assay with ALX3 [4]; 7.75 upbm affinity estimate (log intensity, higher = more binding, comparable within an allelic series) with ALX3 [5]; 7.76 upbm affinity estimate (log intensity, higher = more binding, comparable within an allelic series) with ALX3 [6]. Moreover, the binding signal in the assay with ALX3 [7] is 7.72 upbm affinity estimate (log intensity, higher = more binding, comparable within an allelic series).

CCTGCGAG: the binding signal with ALX4 [1] was 7.97 upbm affinity estimate (log intensity, higher = more binding, comparable within an allelic series); in the assay with ALX4 [2], 7.97 upbm affinity estimate (log intensity, higher = more binding, comparable within an allelic series); with MSX2 [8] it was 9.6 upbm affinity estimate (log intensity, higher = more binding, comparable within an allelic series); in the assay with MSX2 [9], 9.6 upbm affinity estimate (log intensity, higher = more binding, comparable within an allelic series); with MSX2 [10], 9.61 upbm affinity estimate (log intensity, higher = more binding, comparable within an allelic series).

As for AATTAGAA, the binding signal with PAX4 [11] is 11.6 upbm affinity estimate (log intensity, higher = more binding, comparable within an allelic series); with PRRX1 it was 11.1 upbm affinity estimate (log intensity, higher = more binding, comparable within an allelic series); with PAX4 [12], 12.1 upbm affinity estimate (log intensity, higher = more binding, comparable within an allelic series); in the assay with PAX4 [13], 11.9 upbm affinity estimate (log intensity, higher = more binding, comparable within an allelic series); with SHOX it was 9.39 upbm affinity estimate (log intensity, higher = more binding, comparable within an allelic series); with PAX4 [14], 10.5 upbm affinity estimate (log intensity, higher = more binding, comparable within an allelic series). The binding signal with PAX4 [15] was 10.9 upbm affinity estimate (log intensity, higher = more binding, comparable within an allelic series); with HESX1 [16], 8.83 upbm affinity estimate (log intensity, higher = more binding, comparable within an allelic series); with ALX3 [6], 9.7 upbm affinity estimate (log intensity, higher = more binding, comparable within an allelic series); in the assay with HESX1 [17] it was 7.75 upbm affinity estimate (log intensity, higher = more binding, comparable within an allelic series); with PAX4 [18], 10.9 upbm affinity estimate (log intensity, higher = more binding, comparable within an allelic series).

Consider AGGAGCCC, for which the binding signal with ALX4 [1] was 7.99 upbm affinity estimate (log intensity, higher = more binding, comparable within an allelic series); in the assay with ALX4 [2] it was 8.19 upbm affinity estimate (log intensity, higher = more binding, comparable within an allelic series); in the assay with VAX1 [19], 6.97 upbm affinity estimate (log intensity, higher = more binding, comparable within an allelic series); in the assay with VAX1 [20], 7.08 upbm affinity estimate (log intensity, higher = more binding, comparable within an allelic series); in the assay with VAX1 [21], 7.05 upbm affinity estimate (log intensity, higher = more binding, comparable within an allelic series).

For the sequence CCGCAGAC, the binding signal with ALX4 [1] was 8.08 upbm affinity estimate (log intensity, higher = more binding, comparable within an allelic series); with ALX4 [2], 8.21 upbm affinity estimate (log intensity, higher = more binding, comparable within an allelic series); with HOXA2 [22] it was 7.17 upbm affinity estimate (log intensity, higher = more binding, comparable within an allelic series); with HOXA2 [23], 10.2 upbm affinity estimate (log intensity, higher = more binding, comparable within an allelic series); with HOXA2 [24], 10.5 upbm affinity estimate (log intensity, higher = more binding, comparable within an allelic series); with HOXA2 [25], 6.96 upbm affinity estimate (log intensity, higher = more binding, comparable within an allelic series).

For the sequence GCAGCTCC, the binding signal with ALX4 [1] is 8.25 upbm affinity estimate (log intensity, higher = more binding, comparable within an allelic series); with ALX4 [2], 8.26 upbm affinity estimate (log intensity, higher = more binding, comparable within an allelic series).

Regarding GACCGTCC, the binding signal in the assay with ALX4 [1] was 8.08 upbm affinity estimate (log intensity, higher = more binding, comparable within an allelic series); with ALX4 [2], 8.15 upbm affinity estimate (log intensity, higher = more binding, comparable within an allelic series); in the assay with ALX1 [26], 6.23 upbm affinity estimate (log intensity, higher = more binding, comparable within an allelic series); with PITX2 it was 8.03 upbm affinity estimate (log intensity, higher = more binding, comparable within an allelic series); with ALX1 [27], 6.38 upbm affinity estimate (log intensity, higher = more binding, comparable within an allelic series); with ALX1 [28], 6.51 upbm affinity estimate (log intensity, higher = more binding, comparable within an allelic series).

As for CGGGCCTC, the binding signal with ALX4 [1] is 8.16 upbm affinity estimate (log intensity, higher = more binding, comparable within an allelic series); with ALX4 [2], 8.25 upbm affinity estimate (log intensity, higher = more binding, comparable within an allelic series); in the assay with PROP1 [29], 6.76 upbm affinity estimate (log intensity, higher = more binding, comparable within an allelic series); with PROP1 [30] it was 6.84 upbm affinity estimate (log intensity, higher = more binding, comparable within an allelic series); with PROP1 [31] it was 6.55 upbm affinity estimate (log intensity, higher = more binding, comparable within an allelic series).
